Compound activity deposited in PubChem BioAssay by National Center for Advancing Translational Sciences (NCATS).
JMJD2A Tudor: qHTS Assay for Inhibitors of JMJD2A-Tudor Domain | 4.4% of 390,000 active | Potency, µM (doses to about 114 µM), for the others: top-dose activity change, negative = inhibition, most hits filed as inhibitors | AlphaScreen JMJD2A-Tudor / H3K4me3 peptide binding | Lysine-specific demethylase 4A (Homo sapiens), O75164; further: on the % scale 0 is the no-effect control and ±100 the full control effect; nearly all actives have a fitted effect of over 50% in size
G9a block: qHTS Assay for Inhibitors of Histone Lysine Methyltransferase G9a; Histone-lysine N-methyltransferase EHMT2 (Homo sapiens), Q96KQ7; G9a H3K9 monomethylation, AlphaScreen, 2 h; Potency, µM (series often up to 102 µM), for the others: top-dose activity, negative = inhibition, usual class: inhibitors; 8.8% of 350,000 active; further: on the % scale 0 is the no-effect control and ±100 the full control effect; nearly all actives have a fitted effect of over 75% in size
Target sequence (Q96KQ7 913-1193 limits assumed): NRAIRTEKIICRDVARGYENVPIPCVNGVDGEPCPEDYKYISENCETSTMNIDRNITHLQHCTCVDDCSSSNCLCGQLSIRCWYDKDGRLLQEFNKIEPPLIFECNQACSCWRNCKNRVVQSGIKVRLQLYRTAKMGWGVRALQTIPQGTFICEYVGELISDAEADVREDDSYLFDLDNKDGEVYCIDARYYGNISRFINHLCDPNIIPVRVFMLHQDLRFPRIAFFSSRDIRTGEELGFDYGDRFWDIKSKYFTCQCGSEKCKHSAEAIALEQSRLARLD
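Quantitative HTS format: methyltransferase activity on a biotin-tagged H3K9 peptide is measured by AlphaScreen, using a rabbit anti-monomethyl-H3K9 antibody with streptavidin donor and anti-IgG acceptor beads. Final levels are 20 nM enzyme, 500 nM peptide, 20 uM SAM; 2 h RT.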
BAZ2B inh: qHTS Assay for Inhibitors of BAZ2B. Bromodomain adjacent to zinc finger domain protein 2B (Homo sapiens), Q9UIF8. Potency, µM (titrated, usually from 114 µM), without a hit: at the highest dose activity change, negative = inhibition, hits mostly inhibitors. AlphaScreen BAZ2B-H3K14Ac peptide displacement. AID 504333, 2011. 4.4% of 360,000 active; further: on the % scale 0 is the no-effect control and ±100 the full control effect; nearly all actives have a fitted effect of over 60% in size
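Compounds, titrated to a top concentration of 110 uM, were incubated 30 min at room temperature with preformed BAZ2B/acetyl-K14 H3 peptide complex (50 nM each). Proximity signal was measured by AlphaScreen after 20 min with beads.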
HP1b chromo inh: HTS for Inhibitors of HP1-beta Chromodomain Interactions with Methylated Histone Tails. Chromobox protein homolog 1 (Homo sapiens), P83916. AlphaScreen HP1-beta / biotin-H3K9me3 peptide binding. Potency, µM (highest dose often 114 µM), inactives show at the top dose activity change, negative = inhibition, hits mostly inhibitors. 0.56% of 390,000 active; further: nearly all actives have a fitted effect of over 70% in size
Target sequence (P83916 whole entry, looked up): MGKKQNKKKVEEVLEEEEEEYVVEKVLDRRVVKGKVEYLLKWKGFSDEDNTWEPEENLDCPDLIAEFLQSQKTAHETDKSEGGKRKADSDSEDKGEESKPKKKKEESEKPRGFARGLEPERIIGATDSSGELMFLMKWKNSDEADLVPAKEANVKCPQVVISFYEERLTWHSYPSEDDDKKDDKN
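AlphaScreen: HP1-beta (50 nM) preformed 30 min with biotin-H3(1-18)K9me3 peptide (50 nM) in PBS pH 7.4, 0.01% Tween-20. Compound added for 30 min at RT, then streptavidin donor/nickel chelate acceptor beads (10 ug/mL) for 30 min.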
L3MBTL1 block: qHTS Assay for the Inhibitors of L3MBTL1 | Lethal(3)malignant brain tumor-like protein 1 (Homo sapiens), Q9Y468 | AlphaScreen L3MBTL1–H3K9me1 peptide binding | Potency, µM (titrated, usually from 57.1 µM), inactives show at the top dose activity, negative = inhibition, usual class: inhibitors | 0.66% of 230,000 active | AID 485360, 2010; further: on the % scale 0 is the no-effect control and ±100 the full control effect; nearly all actives have a fitted effect of over 60% in size
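L3MBTL1 (50 nM) pre-complexed 30 min with biotinylated H3(1-15)K9me1 peptide (75 nM), then compounds added for 30 min at room temperature; AlphaScreen streptavidin donor/nickel chelate acceptor beads (10 ug/mL final) read after 30 min dark incubation.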
Sfp PPTase inh: qHTS Assay for Inhibitors of Bacillus subtilis Sfp phosphopantetheinyl transferase (PPTase); Biochemical Sfp PPTase activity, qHTS; Potency, µM, without a hit: largest response in the series, negative = inhibition, most hits filed as inhibitors; 3.5% of 310,000 active;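 further: the enzyme is Sfp with the accession as filed and its product quenches rhodamine fluorescence; 0% = enzyme reaction without inhibitor and -100% = no enzyme wells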
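Fluorescence-quenching assay with 15 nM Sfp, 5 uM rhodamine-CoA and 12.5 uM BHQ-2-labelled ybbR peptide in pH 7.6 Hepes/MgCl2 buffer. Enzyme was pre-incubated with compound for 15 min at room temperature. Rate was taken from the 30-min fluorescence change (525/598 nm).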
An asterisk follows results filed as active; ? = inconclusive; . = not tested or not shown; [ ] = dose if it differs, or a comment. A selection: hits, their analogues and other compounds. The true share with any hit is near 12%. The call rests on the fitted dose curve; in most records, active means well fitted curve in the direction sought with a large enough effect; inconclusive means small, poorly fitted or top-dose-only effect, or another doubt; inactive means no such curve, though single readings can be large; an effect the other way counts as inactive or inconclusive. Potency means the concentration at half of the fitted maximal effect.

SMILES	JMJD2A Tudor	G9a block	BAZ2B inh	HP1b chromo inh	L3MBTL1 block	Sfp PPTase inh
COc1cc(OC)c2c(-c3ccccc3)cc(=O)oc2c1C(CC(=O)N1CCN(c2ccccc2)CC1)c1ccc(N(C)C)cc1 (stereo not given)	6.3µM*	?	8.9µM*	?	.	-13%
COc1cccc(N2CCN(C(=O)c3cnc4c(-c5ccccc5)c(C)nn4c3C)CC2)c1	-21%	8%[59 µM]	-37%	-9%	.	.
COc1nc(NCCN2CCOCC2)nc(Nc2ccccc2)n1	-10%[11.4 µM]	1%[12.7 µM]	4%	61%	.	19%
Cc1ccccc1NC(=O)CNC(=O)Cc1cccc2ccccc12	-30%	10%[0.501 µM]	0%	6%	-2%	.
COc1cc(OC)c(OC)cc1CCC(C)NCCC(c1ccccc1)c1ccccc1 (stereo not given)	45µM*	-3%[2.33 µM]	13µM*	?	.	-4%
N#C[C@H](Cc1ccc(O)cc1)c1ccc(O)cc1	.	.	.	.	.	20%
CC(C)c1ccc(NC2CCCN(C(=O)c3cc(C(C)C)[nH]n3)C2)cc1 (stereo not given)	?	.	?	5%	.	2%
O=C(O)CC1c2ccccc2CCN1C(=O)Nc1cc(Cl)ccc1Cl (stereo not given)	-8%	-8%[12.7 µM]	-16%	23%	.	.
Cc1ccc(NC(=S)NNc2ccc([N+](=O)[O-])cc2S(=O)(=O)Nc2ccccc2C(=O)O)cc1C	50µM*	11µM*	11µM*	?	-22%	40µM*
Cc1cc(C)nc(NNC2=CC(=[N+]3CCCC3)CCC2)n1	3.2µM*	?	-8%	?	.	-98%
CCOc1cc2[nH]c(=O)n(CCCC(=O)N3CCN(c4ccc(OC)cc4)CC3)c(=O)c2cc1OCC	-17%	-34%[59 µM]	-2%	10%	.	.
O=c1oc2ccccc2c(Cl)c1CN1CCCCC1	-8%	50µM*	-16%	33%	-3%	16%
CN1CCN(c2nc3cc(C(F)(F)F)ccc3n3cccc23)CC1	?	24µM*	.	-4%	.	?
COc1cc([N+](=O)[O-])ccc1N=Nc1c(N)[nH]n(-c2ccccc2)c1=O	-23%[11.4 µM]	50µM*	?	-26%	-14%	12%
COc1ccc(C2C(C#N)=C(SC)NC3=C2C(=O)CC(C)(C)C3)cc1 (stereo not given)	-3%	25%[59 µM]	4%	52%	3%	12%
O=C(N=C1c2ccccc2CN1c1cccc(Cl)c1)c1cccnc1	0%	50µM*	-8%	50%	-5%	2%
COc1ccccc1CNc1ncnc2ccc(-c3ccccc3C#N)cc12	.	-41%[0.501 µM]	.	.	.	4%
CCOc1ccccc1NS(=O)(=O)N(C)C	-10%	-16%	0%	13%	.	8%
Cc1cc(C)n2nc(CNS(=O)(=O)c3ccccc3)nc2n1	-18%	-4%[59 µM]	5%	18%	.	.
CN1CCN(/N=C/c2ccc(Br)cc2)CC1	-33%	?	12%	21%	-11%	4%
CCN(CC)CCCOc1ccc(Cl)c(Cl)c1	0.89µM*	10µM*	?	-49%	3%	3%
CN1CCN(C(=S)c2cn(Cc3ccccc3F)c3ccccc23)CC1	?	40µM*	?	2%	.	-8%
C[C@H](Cc1nc2c(cnn2-c2ccccc2Cl)c(=O)[nH]1)C(F)(F)F	.	.	.	.	.	-21%
COc1ccc(C)cc1NC(=O)c1ccc(CN2CCN(c3ccccc3)CC2)cc1	?	50µM*	?	-9%	-16%	-12%
Cc1c(C)c2c(c(C)c1OC(=O)c1cccnc1)CC[C@@](C)(CCC[C@H](C)CCC[C@H](C)CCCC(C)C)O2	.	28%[59 µM]	.	.	.	7%
SMILES	JMJD2A Tudor	G9a block	BAZ2B inh	HP1b chromo inh	L3MBTL1 block	Sfp PPTase inh
CCCCOc1ccc(C(=O)NNC(=O)C2C3C=CC(C3)C2C(=O)O)cc1 (stereo not given)	-17%	.	-11%	71%	.	45µM*
COc1ccc(C(=O)NNC(=O)c2ccncc2)cc1[N+](=O)[O-]	-8%	-10%	-2%	43%	.	16%
Cc1ccc(NC2=C(C(=O)c3ccccc3)N(C)S(=O)(=O)c3ccccc32)cc1	?	23%[0.501 µM]	25µM*	?	-24%	-3%
Cc1noc(C)c1-c1cncnc1N1CCN(C)CC1	.	20%[0.501 µM]	.	.	.	5%
COc1ccc(-n2c(O)c(/C=N/Nc3nc(C)cc(C)n3)c3ccccc3c2=O)cc1OC	-24%	-23%	-23%	28%	-5%	9%
CC1CCC(C(=O)NNC(=O)c2cc(-c3ccco3)[nH]n2)CC1 (stereo not given)	-17%	43%[59 µM]	-21%	27%	.	9%
CCCOc1ccc(N)cc1N	56µM*	5µM*	28µM*	?	-10%	45µM*
COc1ccc(NC(=O)c2ccc(-c3ccc([N+](=O)[O-])cc3)o2)cc1OC	?	79µM*	?	-17%	-14%	1%
COc1ccccc1CNC(=O)CN1C(=O)NC2(CCC(C)CC2)C1=O (stereo not given)	-2%	.	.	22%	-8%	.
CC1(C)CC[C@]2(C(=O)O[C@@H]3OC(CO)[C@@H](O)[C@H](O)[C@H]3O)CC[C@]3(C)C(=CCC4[C@@]5(C)CC[C@H](O[C@@H]6OC(C(=O)O)[C@@H](O)[C@H](O)[C@H]6O)C(C)(C)C5CC[C@]43C)[C@@H]2C1 (stereo not given in full)	-7%	.	.	52%	-4%	.
Cc1ccc(NC(=O)CSC2=C(C#N)C(c3ccco3)C3=C(CCCC3=O)N2)cc1 (stereo not given)	?	16%[12.7 µM]	?	25%	-18%	10µM*
COc1cc(OC)c2c(-c3ccccc3)cc(=O)oc2c1C(CC(=O)N1CCOCC1)c1ccc(N(C)C)cc1 (stereo not given)	32µM*	-6%[12.7 µM]	35µM*	?	.	-1%
COc1ccc(NC(=O)CSCC(=O)Nc2cc(Cl)ccc2N2CCCC2)cc1	-33%	.	-27%	11%	.	3%
Cc1cc(C)cc(NC(=O)c2oc3ccc4c(c3c2C)C(=O)CC(C)(C)O4)c1	-9%	-3%[59 µM]	1%	35%	.	.
Cc1ccc(C)c(CNC(=O)c2ccc3c(c2)nc2n3CCCCC2)c1	-1%	-21%[59 µM]	-3%	30%[57 µM]	.	.
O=S(=O)(NCCc1c[nH]c2ccccc12)c1ccc(F)cc1	?	.	.	24%	.	.
Cc1cc(N=Nc2ccccc2C(=O)O)c(C)c(C)c1O	-21%[11.4 µM]	32µM*	28µM*	?	-26%	0%
CCN(CC)C(=O)c1sc2nc(N3CCOCC3)c3c(c2c1N)CCCC3	?	8.9µM*	-4%	7%	.	45µM*
CN1CCc2c(sc3c2C(=O)NC(c2cccc(OC(=O)c4cccs4)c2)N3)C1 (stereo not given)	?	40µM*	-37%	16%	-7%	-30%
